Experimental data reported in PubChem BioAssay AID2289 (National Center for Advancing Translational Sciences (NCATS), 2010).
The whole screen tested about 340,000 compounds, of which about 3,300 (0.97%) were called active. About 9% were inconclusive and are not listed. Calls come from the whole dose curve; as a rule, active = well fitted inhibition curve with a large enough effect; inconclusive = small, poorly fitted or top-dose-only effect, or effect the other way; inactive = flat fitted curve, though single readings scatter. The list shows a part of the results.

Assay: qHTS Assay for Modulators of miRNAs and/or Inhibitors of miR-21; note: nearly all actives have a fitted effect of over 55% in size
Conditions: HeLa miR-21-FLuc reporter, luciferase luminescence, 48 h; actives lower the signal
Outline: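 HeLa cells endogenously expressing miR-21, stably carrying CMV-driven firefly luciferase with a downstream miR-21 binding site, 2000 cells/well. Titrations up to approximately 40 uM, 48 hours; luciferase luminescence read.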
Potency is the fitted concentration of half-maximal effect.

Potency, active:
O=C(Nc1ccc(NC(=O)c2cccs2)cc1)c1ccco1 8.26 µM
O=C(Nc1ccccc1[N+](=O)[O-])C1COc2ccccc2O1 (stereo unspecified) 3.29 µM
C(=N\Nc1cc(N2CCCCC2)ncn1)/c1ccco1 2.93 µM
Cc1nn(-c2cccc([N+](=O)[O-])c2)c(N)c1-c1ccccc1 4.14 µM
Nc1nc2sc3c(c2c(=O)s1)CCCC3 16.5 µM
O=C(O)c1cccc(N/N=C/c2cccc3ccccc23)c1 0.0826 µM
O=C(Nc1ccc(Cl)cc1Cl)c1ccc2ncsc2c1 2.33 µM
O=C(O)c1ccccc1N/N=C/c1cc(Br)cc(Br)c1O 2.07 µM
Cc1ccc(N/C=C/C(=O)c2ccc(C)cc2)cc1 2.33 µM
O=C(CSc1ccccc1)N1CCc2ccccc21 3.29 µM
COc1ccc(C2Nc3ccccc3C(=O)N2c2ccc(Cl)cc2)cc1Cn1cc([N+](=O)[O-])cn1 (stereo unspecified) 0.736 µM
Cc1nn(-c2cccc(C(F)(F)F)c2)c(Cl)c1/C=N/Nc1cccc(C(=O)O)c1 0.104 µM
CC(=O)C(/C=N/c1cc(-c2ccc(C)cc2)nn1-c1ccccc1)=C(\C)O 1.47 µM
O=C(Nc1nnc(S(=O)(=O)N2CCCC2)s1)c1ccc(F)cc1 3.69 µM
Cc1ccc2c(C)c(C(=O)N(C)C(C)c3ccon3)oc2c1C (stereo unspecified) 16.5 µM
NC(=O)c1ccccc1NC(=O)c1ccc(-c2ccc(Br)cc2)o1 1.17 µM
COc1cccc2cc(-c3nc(-c4ccccc4F)no3)c(=O)oc12 0.185 µM
COc1ccccc1NC(=O)c1ccc2c(c1)OCO2 3.29 µM
Cc1ccc(-c2ccc(/C=N/O)o2)cc1[N+](=O)[O-] 16.5 µM
CC1CCCN(c2ccc(C(=O)NCc3cccs3)cn2)C1 (stereo unspecified) 6.56 µM
CN(C)S(=O)(=O)c1cccc(NC(=O)COC(=O)c2cc3ccccc3oc2=O)c1 6.56 µM
CN(C)c1ncnc2sc(-c3ccccc3)cc12 14.7 µM
CN(C)CCCNc1cc(C(C)(C)C)nc2c(-c3ccccc3)cnn12 2.93 µM
CCn1c(C)nc2cc(C(=O)NNC(=S)Nc3ccccc3)ccc21 0.927 µM
Cc1nnc(OCc2nc3ccccc3n2C)c2ccccc12 16.5 µM
C/C(=N\Nc1cccc(C(=O)O)c1)c1ccc(Cl)s1 6.56 µM
COC(=O)c1c(-c2cccs2)csc1NC(=O)c1cccc(Cl)c1 0.656 µM
Clc1ccccc1-c1nnc(-c2ccccc2Cl)o1 3.69 µM
O=C(/C=C/c1ccco1)Nc1ccc(N2CCCC2)cc1 1.65 µM
Cc1cc2sc3nc(=O)n(-c4ccccc4)c(=O)n3c2cc1C 4.14 µM
COc1ccc(-c2nnc(SCC(=O)c3ccc[nH]3)n2-c2ccccc2)cc1 13.1 µM
C=CCOc1ccc2c(OC)c3ccoc3nc2c1OC 13.1 µM
COc1ccccc1/C=C/C1=NC(=C\N(C)C)/C(=O)O1 14.7 µM
CCS(=O)(=O)N1Cc2ccccc2CC1C(=O)Nc1nccs1 (stereo unspecified) 14.7 µM
COc1cc(SC)ccc1C(=O)Nc1ccc(C)cc1C 1.85 µM
CCOC(=O)/C=C/c1cnn(-c2ccccc2)c1 2.33 µM
CCn1c(COc2ccccc2C)nc2ccccc21 9.27 µM
COc1ccccc1OCC(=O)Nc1ccc2c(c1)OCO2 18.5 µM
Cc1nc2cc(NC(=O)C3COc4ccccc4O3)ccc2s1 (stereo unspecified) 4.14 µM
CNc1nc(N2CCc3ccccc32)ncc1F 1.85 µM
O=C(NC(=S)Nc1ccc2c(c1)OCCO2)c1cccc(Br)c1 3.69 µM
O=C(CNC(=O)c1cccs1)c1ccc(Br)cc1 3.29 µM
CN(C)/C=C(/C(=O)c1ccc(Cl)cc1)S(=O)(=O)c1ccccc1 18.5 µM
CCOc1ccc2c(c1)c(N=Nc1cccc(C(=O)O)c1)c(O)n2C 6.56 µM
COc1ccccc1CC(=O)NCc1csc(-c2cccs2)n1 6.56 µM
O=C(Nc1ccc(-c2nc3ccccc3s2)c(OC(=O)c2ccccc2)c1)c1ccccc1 0.329 µM
O=C(N/N=C/c1ccc(N2CCOCC2)cc1)c1cccs1 3.29 µM
CC12COC3(C(=O)Nc4ccc5ccccc5c4)CC1CCC32C (stereo unspecified) 7.36 µM
Cn1c(CCN2CCCCCC2)nc2cc(NC(=O)Nc3ccccc3)ccc21 7.36 µM
CCS(=O)(=O)N1Cc2ccccc2CC1C(=O)Nc1nc(C)cs1 (stereo unspecified) 10.4 µM
Cc1ccccc1C(=O)Nc1nnc(S(=O)(=O)N2CCCCCC2)s1 1.65 µM
Brc1ccc2oc(-c3ccn[nH]3)cc2c1 2.93 µM
CN(C)c1ccc(N=Nc2cccc(F)c2)cc1 2.07 µM
Fc1ccc(/C=C/c2nnc(-c3cccs3)o2)cc1 2.07 µM
CCc1ccc2[nH]c(C(=O)Nc3ccc(Br)c(C)n3)cc2c1 1.65 µM
CCOc1ccc(-c2cn3ccccc3n2)cc1[N+](=O)[O-] 2.93 µM
CC1CCC/C(=C\Nc2ccc(C(=O)O)cc2)C1=O (stereo unspecified) 0.585 µM
CC(=O)Nc1ccc(C(=O)NCCc2ccccc2)cc1 7.36 µM
Cc1c(C(=O)NC2CCCCC2)oc2ccc(F)cc12 13.1 µM
CN(CCC#N)C(=O)c1cc2c(s1)-c1ccccc1SC2 4.14 µM
N/C(=N\NC(=O)Nc1ccccc1)c1ccccn1 2.61 µM
COC(=O)c1sccc1N/N=C/c1cccc(Oc2ccccc2)c1 1.85 µM
O=C(NNC(=S)Nc1ccccc1)c1ccc(O)cc1 7.36 µM
COc1ccc(N2Cc3ccccc3C2=NC(=O)c2cccc([N+](=O)[O-])c2)cc1 13.1 µM
C=CCNc1ncnc2c1cnn2-c1ccc(Cl)cc1 0.329 µM
Clc1ccc(SCc2cn3ccccc3n2)cc1 4.65 µM
N#Cc1c(N2CCCC2)nsc1-c1ccccc1 16.5 µM
COc1cccc(-n2cnc3sc(C)c(C)c3c2=O)c1 11.7 µM
COc1cc(SC)ccc1C(=O)Nc1ccc2ncccc2c1 0.369 µM
Cc1ccc(-c2cc(C(=O)NC3CCCC3)no2)cc1 1.31 µM
Cc1ccccc1OCCSc1nnc(C)n1-c1ccccc1 14.7 µM
CNC(=O)c1c(NC(=O)c2nc3ccccc3s2)sc2c1CCC2 1.31 µM
N/C(=N\OC(=O)Cc1cccs1)c1ccc(Br)cc1 16.5 µM
COc1cccc(/C=N/n2c(=O)[nH]c3ccccc32)c1OC 8.26 µM
N/C(=N\OC(=O)COc1ccc(Br)cc1Cl)c1ccccn1 0.117 µM
O=C(Nc1ccccc1F)C(=O)Nc1cccc2ccccc12 3.29 µM
CNC(=O)/C(C#N)=C/c1ccc(-c2ccc(OC)cc2[N+](=O)[O-])o1 18.5 µM
COc1ccc(-c2csc(N3CCOCC3)n2)cc1OC 5.85 µM
Fc1cccc(/C=N/NC(=S)Nc2ccccc2Cl)c1 4.65 µM
O=C(CNC(=O)c1ccc(F)cc1)c1ccc(Cl)cc1 3.69 µM
CCCSc1nnc(Nc2ccccc2C)s1 5.85 µM
Cc1cc(Cl)c2oc(C(=O)N3CCN(c4cccc(C)n4)CC3)c(C)c2c1 4.65 µM
Cc1ccc(-c2nnc(SCc3ccccc3)o2)cc1 2.93 µM
Clc1ccc(-c2cnc3ccccc3n2)cc1 4.14 µM
COCc1ccc(C(=O)N(C)CC2CCCN(CCc3ccc(OC)cc3)C2)o1 (stereo unspecified) 11.7 µM
CCC(CC)c1nnc(NC(=O)c2ccc3c(c2)OCO3)s1 7.36 µM
Brc1c(CSc2nnc(-c3ccco3)o2)nc2ccccn12 11.7 µM
COc1ccc(Oc2ncnc3c2oc2ccccc23)cc1 11.7 µM
CCOC(=O)c1cc2c(=O)c3cc(C)ccc3oc2nc1C 1.04 µM
Cc1cccc2nc(=S)n(C(=O)c3ccco3)n12 0.521 µM
O=c1cc(-c2ccc(O)cc2)oc2ccccc12 7.36 µM
Brc1ccc2oc3c(N4CCOCC4)ncnc3c2c1 4.65 µM
COc1ccc(OCC(=O)Nc2ccc(-c3nc4cc(C)c(C)cc4o3)cc2)cc1 0.131 µM
Cc1ccc2c(c1)c1ncnc(N3CCOCC3)c1n2C 13.1 µM
COc1cccc(C(=O)Nc2ccc(C(F)(F)F)n(C)c2=O)c1 1.47 µM
O=C(O)c1ccc(-c2nnc(-c3ccccc3)o2)cc1 0.329 µM
Nc1ccc2oc3ccc(N)cc3c(=O)c2c1 3.69 µM
Cc1ccc(N/C=C/C(=O)c2ccccc2)cc1Br 0.369 µM
COc1ccc(NC(=S)Nc2cc(C)ccn2)c(OC)c1 1.65 µM
COc1ccccc1NC(CC(=O)c1ccccc1)C(=O)OCC(=O)c1ccc(C)c(C)c1 (stereo unspecified) 1.04 µM
CCn1c(O)c(N=Nc2ccc3ccccc3n2)c2ccccc21 1.04 µM
O=C1c2ccccc2NC(c2ccccc2O)N1c1ccc(F)cc1 (stereo unspecified) 2.93 µM
N#Cc1c(N2CCOCC2)nsc1-c1ccc(C(F)(F)F)cc1 5.85 µM
Cc1ccsc1C(=O)OCC(=O)N1CCc2ccccc2C1 3.29 µM
Nc1cccc2c1C(=O)N(CCOc1ccc(F)cc1)C2=O 0.826 µM
Cc1cc(Cl)c2oc(C(=O)N(C)CC3CCOCC3)c(C)c2c1 14.7 µM
